Compound activity (PubChem BioAssay)
HTR5A inv ag: inverse agonist of human HTR5A in OPRM1-OPRD1 counter-screen. HTR5A cell line, luminescence, inverse agonism. 0.083% of 340,000 active. inhibition, % at 9.3 µM. AID 504634; in the data active = inhibition mostly above about 23%, no sharp cut-off; inactive = mostly below about 18%;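 also: 0% = cells with DMSO and 100% = no-cell wells with DMSO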
OPRM1-OPRD1 ag: OPRM1-OPRD1 heterodimerization agonism; AID 504326; P35372+P41143; activation, % at 9.3 µM; cells, luminescence; 0.3% of 340,000 active; in the data active = activation above about 18%;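 also: 0% = vehicle-treated cells and 100% = reference agonist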
Target sequence (P35372 whole entry, looked up): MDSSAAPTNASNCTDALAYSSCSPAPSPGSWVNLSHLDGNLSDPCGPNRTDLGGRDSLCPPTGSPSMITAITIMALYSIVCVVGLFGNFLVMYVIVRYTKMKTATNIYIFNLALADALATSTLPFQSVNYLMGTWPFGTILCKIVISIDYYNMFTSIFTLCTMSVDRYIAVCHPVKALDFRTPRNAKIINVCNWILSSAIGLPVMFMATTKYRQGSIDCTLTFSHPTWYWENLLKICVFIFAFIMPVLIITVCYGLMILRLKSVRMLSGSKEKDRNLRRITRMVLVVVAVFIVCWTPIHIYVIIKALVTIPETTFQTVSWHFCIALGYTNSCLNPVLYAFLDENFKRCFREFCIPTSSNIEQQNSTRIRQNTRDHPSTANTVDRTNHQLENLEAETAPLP
Target sequence (P41143 whole entry, looked up): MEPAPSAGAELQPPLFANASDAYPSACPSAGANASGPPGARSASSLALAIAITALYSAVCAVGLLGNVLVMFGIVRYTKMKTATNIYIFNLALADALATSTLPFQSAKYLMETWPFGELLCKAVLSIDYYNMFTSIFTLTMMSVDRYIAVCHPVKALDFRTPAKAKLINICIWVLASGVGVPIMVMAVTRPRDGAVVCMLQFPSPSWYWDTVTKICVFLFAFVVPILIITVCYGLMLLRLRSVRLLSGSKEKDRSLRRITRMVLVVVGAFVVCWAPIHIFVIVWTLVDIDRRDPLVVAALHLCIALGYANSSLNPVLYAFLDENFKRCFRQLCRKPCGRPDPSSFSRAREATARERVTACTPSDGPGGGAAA
OPRM1-OPRD1 inv: inverse agonists of human mu-delta opioid receptor heterodimerization; P35372+P41143; inhibition, % at 9.3 µM; cell-based MOR-DOR heterodimer luminescence, inverse agonism; 0.21% of 340,000 active; in the data active = inhibition above about 22%, passing the limit was not always enough;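 also: 0% = cells with DMSO and 100% = wells without cells with DMSO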
HTR5A ag: activates human HTR5A in OPRM1-OPRD1 agonist counter-screen; P47898; HTR5A agonist assay, luminescence, cell-based; activation, % at 9.3 µM; 0.61% of 340,000 active; AID 504692; in the data active = activation mostly above about 9.5%, no sharp cut-off; inactive = mostly below about 7.6%;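 also: 0% = cells with vehicle only and 100% = reference agonist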
The depositor's hits bear a star; i = inactive. In the library only some 1.1% were active in any assay of this set; here they are far more common.

SMILES | HTR5A inv ag | OPRM1-OPRD1 ag | OPRM1-OPRD1 inv | HTR5A ag
O=[N+]([O-])c1ccc2[nH]ncc2c1 | -34 | -2 | 11 | 12*
Cc1ccccc1C(=O)c1c[nH]c(C(=O)NCc2ccco2)c1 | 5 | -1 | 5 | -2
CCOC(=O)c1ccc(N=c2sc(C(=O)OC)cc(=O)n2Cc2ccco2)cc1 | -3 | 0 | -3 | 14*
CC(C)Cn1c(N)c(C(=O)NCC2CCCO2)c2nc3ccccc3nc21 (stereo not given) | 11 | -11 | 44* | -4
N#CC(CC(=O)c1ccc(F)cc1)c1ccc2c(c1)OCO2 (stereo not given) | -9 | -3 | 18 | 2
CCN1C(N(C)CCc2c[nH]c3ccccc23)=N[C@@H](c2cccc(C(F)(F)F)c2)C(C(=O)OC)=C1C | -66 | 3 | -19 | 22*
Cc1ccc(C(=O)CSc2nc3cccnc3n2C)cc1 | -10 | -1 | 8 | 4
Cc1ccc(S(=O)(=O)Nc2c(NC3CCCCC3)c3ccccc3oc2=O)cc1 | 4 | 0 | -1 | 13*
COc1ccc(NC(C)=O)cc1NC(C)C(=O)Nc1cccc2ccccc12 (stereo not given) | -6 | -2 | 13 | 0
O=C1NC(NS(=O)(=O)c2ccccc2)(C(F)(F)F)C(=O)N1Cc1ccccc1 (stereo not given) | -20 | -1 | 7 | 0
CCC(C)NCCOCCOc1cc(C)c(Cl)c(C)c1 (stereo not given) | 4 | 1 | -4 | 12*
Cc1cc(NC(=O)CSc2nnc(-c3c[nH]c4ccccc34)n2-c2ccc(Cl)cc2)no1 | -28 | 21* | -112 | 13*
CCN(C(=O)CSc1ncccc1C(=O)OC(C)C)c1cccc(C)c1 | -13 | -1 | 5 | 11*
CC(=O)c1ccc(NC(=O)CSc2ccsc2[N+](=O)[O-])cc1 | -22 | -2 | 10 | 9.4*
CSCCC1NC(=O)C(C(C)=NNC(N)=O)=C1O (stereo not given) | 3 | -3 | 14 | -1
CC(C)C(C(=O)OCC(=O)c1cccc([N+](=O)[O-])c1)N1C(=O)[C@@H]2[C@H]3CC[C@H](C3)[C@@H]2C1=O (stereo not given in full) | -9 | -3 | 17 | 4
CCS(=O)(=O)C1=NN2C(=N)/C(=C\c3ccc(SCc4ccco4)o3)C(=O)N=C2S1 | 1 | 9 | -67 | 13*
C=CC[C@@H](CC(=O)N[C@H](CO)Cc1ccccc1)C(=O)NC[C@H](OC(=O)[C@@H](CC=C)Cc1ccc(F)cc1)c1ccccc1 | 7 | -1 | 7 | -3
CC(C)n1c(N2CCN(C(=O)NCc3ccccc3)CC2)nc2ccccc21 | -34 | -2 | 9 | 10*
N/C(=N\OC(=O)c1ccc(Cl)cc1)c1cccnc1 | -23 | 9 | -55 | 14*
Cc1cc(C)c(CN2CCN(C(=O)Cn3cnc(C(=O)Nc4ccc(C)c(C)c4)n3)CC2)c(C)c1 | -31 | 1 | -5 | 8.5*
COc1cccc(/C=N/NC(=O)CCn2c3ccccc3c3ccccc32)c1 | -21 | 4 | -23 | 12*
CSc1ccccc1NC(=O)NCCCl | -9 | -2 | 10 | 1
CC(=O)C1=C(O)C(=O)N(Cc2cccnc2)C1c1ccccc1 (stereo not given) | -24 | 0 | 3 | -8
C#CCOCCOCCOCCNc1nc(N2CCN(C(=O)CCCCCCCCCCNC(=O)[C@H](CO)n3cc(CCCSC)nn3)CC2)nc(N2CCN(C(=O)CCCCCCCCCCNC(=O)[C@H](CO)n3cc(CCCSC)nn3)CC2)n1 | -3 | -4 | 24 | 1
SMILES | HTR5A inv ag | OPRM1-OPRD1 ag | OPRM1-OPRD1 inv | HTR5A ag
OC(CNCC1COc2ccccc2O1)COc1ccc(Cl)cc1 (stereo not given) | -35 | 6 | -28 | 9.6*
O=C1Nc2ccccc2/C1=N\N1CCOCC1 | 0 | -3 | 18 | -1
COC(=O)c1ccc(CSc2nnc(NC(=O)C3CCCO3)s2)cc1 (stereo not given) | -4 | -2 | 11 | 2
CN1/C(=C\C(=O)COc2ccc3c(c2)OCO3)C(C)(C)c2ccccc21 | 18 | 3 | -18 | 14*
O=C(O)C1C2CCC(C2)C1C(=O)NCCc1ccccc1 (stereo not given) | -35 | -1 | 5 | 9.4*
CSc1ncccc1C(=O)Nc1nccs1 | -17 | -1 | 3 | 2
COc1ccc(CN(C)C(=O)c2cccc(NC(=O)CC3SC(N4CCCCC4)=NC3=O)c2)c(OC)c1 (stereo not given) | -29 | 5 | -25 | 11*
Cc1c(Nc2cc(Cl)c3nonc3c2[N+](=O)[O-])c(=O)n(-c2ccccc2)n1C | 33* | -9 | 46* | -13
Cc1nnc(-c2ccccc2)nc1N(C)C | 10 | -2 | 8 | 11*
CC(NC(=O)COc1ccc(S(=O)(=O)N2CCCC2)cc1)c1ccccc1 (stereo not given) | 15 | 0 | 1 | -5
COc1ccc(Cl)cc1S(=O)(=O)N1CCCC1=O | 6 | -2 | 10 | -2
Cc1ccc(-n2c(SCC(N)=O)nnc2-c2ccco2)cc1 | -12 | -3 | 15 | 3
CCOC(=O)C1CCCC12Nc1cccc3cccc(c13)N2 (stereo not given) | -11 | 7 | -30 | 3
CCN(CC)S(=O)(=O)c1ccc(NC(=O)COc2c(OC)cccc2OC)cc1 | 3 | 0 | 2 | 13*
CCOC(=O)c1cnn(-c2cc(Oc3ccccc3C)ncn2)c1N | 2 | 2 | -11 | -1
CCn1c(SCC(=O)NC2CC2)nnc1-c1ccc(F)cc1 | -24 | -1 | 5 | 6
CCCCC(=O)N(c1ccc(C(=O)O)cc1)c1nc(-c2ccc(Cl)cc2)c(CC)s1 | 15 | 0 | 2 | -6
Cc1nc2ccc(NS(=O)(=O)c3cccc([N+](=O)[O-])c3)cc2s1 | -37 | 1 | -3 | 9.0*
Cc1cccc(NC(=O)CN2C(=O)N/C(=C/c3ccc(C)s3)C2=O)c1 | -23 | 23* | -145 | 12*
O=C(NC(=S)NNC(=O)[C@H]1C[C@@H]1c1ccccc1)c1ccc(F)cc1 | -3 | -2 | 9 | 3
CC(C)CNC(C(=O)Nc1ccc([N+](=O)[O-])cc1Br)c1ccccc1 (stereo not given) | -5 | 3 | -21 | 4
N#Cc1ccccc1S(=O)(=O)Nc1ccc2c(c1)C(=O)OC2 | -20 | -3 | 15 | -6
Cc1ccc(NS(=O)(=O)c2ccc(NC(=O)c3cccs3)cc2)cc1 | -10 | 7 | -38 | 8.3*
O=C1CC/C=C\C[C@@H](CC(=O)N(CCO)Cc2ccccc2)C(=O)N2CCC[C@H]2CO1 | -10 | -2 | 8 | 4
C=CCOc1cccc(/C=C2\C(=O)N(Cc3ccc(C)cc3)C(C)=C2C(=O)OC)c1 | 1 | 0 | -1 | 4
SMILES | HTR5A inv ag | OPRM1-OPRD1 ag | OPRM1-OPRD1 inv | HTR5A ag
N#CCCN(C(=S)NC(=O)c1cccs1)c1ccccc1F | -7 | -2 | 10 | 3
CNC(=S)N(Cc1cc2cc(OC)c(OC)cc2[nH]c1=O)C1CCCC1 | 21 | -1 | 5 | 13*
COc1cc2[nH]c3c(=O)n4c(nc3c2cc1OC)SCCC4 | -25 | 0 | 1 | 9.9*
COc1ccc(-c2nn(Cc3ccccc3)cc2C(=O)N2CCN(c3ncccn3)CC2)cc1OC | -30 | -1 | 5 | 12*
O=C1C=CC(=O)c2c(O)c(N3CCN(CCO)CC3)c(Cl)c(O)c21 | 11 | 21* | -109 | -3
COc1ccc(OCC(=O)Nc2cc3c(cc2C(=O)O)OCCCO3)cc1 | -4 | 1 | -4 | 5
